Assay results from the supplement of paper PMC3334620.
Whole data set: some 33,000 sequences, median “E-score (-0.5 to 0.5)” near -0.015, cut for the highest 2% near 0.3. The sample holds the highest values, similar sequences and a random draw of the others, so the mix is not that of the screen.

Biological target: T1, Abf1 (UniProt P14164)
T1 sequence: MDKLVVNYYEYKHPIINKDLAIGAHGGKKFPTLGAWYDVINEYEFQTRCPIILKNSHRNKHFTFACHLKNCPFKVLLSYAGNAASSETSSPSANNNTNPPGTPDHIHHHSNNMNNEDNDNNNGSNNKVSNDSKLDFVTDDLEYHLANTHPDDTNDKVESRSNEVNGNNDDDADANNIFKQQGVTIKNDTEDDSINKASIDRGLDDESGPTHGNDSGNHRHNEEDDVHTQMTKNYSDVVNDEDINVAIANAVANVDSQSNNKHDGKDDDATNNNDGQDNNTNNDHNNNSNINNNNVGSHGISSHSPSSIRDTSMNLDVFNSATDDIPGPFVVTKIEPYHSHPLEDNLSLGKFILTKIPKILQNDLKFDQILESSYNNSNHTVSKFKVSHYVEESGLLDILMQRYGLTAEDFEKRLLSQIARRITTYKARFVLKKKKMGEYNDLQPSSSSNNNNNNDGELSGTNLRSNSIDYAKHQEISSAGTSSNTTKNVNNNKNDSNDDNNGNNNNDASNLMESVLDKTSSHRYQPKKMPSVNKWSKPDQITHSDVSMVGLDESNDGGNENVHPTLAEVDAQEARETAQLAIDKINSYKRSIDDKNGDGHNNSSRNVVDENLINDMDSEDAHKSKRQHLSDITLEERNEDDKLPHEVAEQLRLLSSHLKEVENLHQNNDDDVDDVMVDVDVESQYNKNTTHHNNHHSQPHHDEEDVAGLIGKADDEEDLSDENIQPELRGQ
Assay: PBM E-score (8-mer binding enrichment) (E-score (-0.5 to 0.5)); higher = stronger / more preferred TF binding
Details: protein concentration: 200 nM; construct: GST-full length
Procedure, shortened: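 Detection of bound protein used fluorescent anti-GST, with scans normalised by masliner. The proteins were GST-tagged yeast transcription factors applied at about 100-200 nM to universal all-10-mer Agilent arrays made double-stranded by primer extension. Each ungapped eight-base word, pooled with its reverse complement, was scored with an E-score from the Universal PBM Analysis Suite.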

Sequence	PBM E-score
ATAGTGAC	0.35
CGTAAATA	0.299
CGACGATA	0.373
AATTCACT	-0.102
ACGATAGG	0.233
CTCAGCCA	-0.0785
ATGACAAT	0.344
CATTGGTC	-0.0867
CTAGTGAA	-0.202
GTGATGCA	0.185
CTCACCGC	0.0255
CGTGATCC	-0.0112
ACGTGCAC	0.112
GAACGATC	0.298
TCGCACAA	0.167
GTACGACA	0.36
ACGATAAC	0.224
AAGCCGTA	0.193
CAGCTATA	-0.191
GATCGCCA	0.165
TTACATAA	0.197
ACTCCCAT	-0.029
GGGATATA	-0.045
ACGAAGTC	0.152
TTCGGAAA	-0.148

Sequence	PBM E-score
ACCGTCAT	0.362
CTCACTGC	-0.0817
CAATGCCG	-0.0313
TCGAACGA	0.236
GCCATCAC	-0.121
AGTACGGC	0.224
AGACGACG	0.235
AATACTAA	0.0807
CTCCATGC	-0.265
AGAATTTG	-0.0116
ATCACGGG	0.163
ACTTCGTC	0.227
ATTATGTA	0.239
CGGCAGGC	-0.0216
GCCCAAAA	-0.114
ATATATAC	0.262
GTCGTAAA	0.184
AGTGAAGG	-0.145
ATTGACAA	0.0759
GAGGAACA	-0.095
CGTTATAA	0.149
CACGAGTC	0.0257
AGCCTGAG	-0.27
GCAGGGAC	-0.131
GACCAAAA	0.183

Sequence	PBM E-score
ACGATGGC	0.0358
TAACTCTA	-0.0858
CGAAAGGA	0.191
CGTAGAAA	0.318
CTCTTGTC	0.024
GACGGCAA	0.246
AGCCGTAC	0.238
GACGAAAC	0.344
AGAATGAT	0.33
GGTGACAA	0.423
CTATGTCC	-0.022
GATCCTGC	0.0793
CTCTCTGA	-0.149
CCCCGCGG	-0.255
GAGTGAGA	0.0215
CCACTGGC	-0.107
GATTCGTA	0.262
CGGCCGAG	0.0212
AGTATTGA	0.0838
ACGAATGC	0.185
CGCCACCA	-0.138
ATCACTTG	0.355
CAACGAAA	0.23
GTTTATCA	0.304
GCTTTTTA	0.0686

Sequence	PBM E-score
CTGGTTGC	-0.0319
CGTGTGAA	0.311
ACGTGTAA	0.235
TTAGCCAA	-0.00286
AATTTATC	0.314
CATGATCG	0.0839
GTACGTAA	0.343
ATCGCCCC	-0.113
ACGTACAT	0.244
AATAACGA	0.325
ATCATACC	0.205
GATGACAC	0.337
TACCAGTA	0.0685
CAACCAGG	-0.288
AAGGATGC	-0.213
TCCGTAGA	0.143
AAGCTAAC	0.0254
ATCACTAC	0.375
ATCGTAAG	0.108
AGTGTAAA	-0.00367
TCGTAGAA	0.393
ACCACTGG	-0.103
ACATACGC	-0.0157
TATACATA	0.0494
AGCGGTAC	-0.161

Sequence	PBM E-score
CACGAAAG	0.272
TCAGACGA	0.305
GCGGCGAA	-0.106
TCGTACCA	0.322
TTTTAAAA	0.0597
CCTTACAC	-0.0587
ATGATCTA	0.297
TAATGACA	0.376
GATGGAGA	-0.00795
GGGTTACC	-0.0518
AATCATCG	0.179
GTCGTCAA	0.222
AGATAATA	0.107
ACGCAGCG	-0.162
GAACACAA	-0.0576
GATATACC	0.34
ACGATAAG	0.243
GTATAGGA	0.0694
AGCGAGAT	0.0588
AGTGGCAG	-0.0869
ATGTCGGG	0.0062
GATGTCAC	0.395
ACTCCTGC	-0.173
CACAAGAG	-0.0119
GACGTGCA	0.358

Sequence	PBM E-score
GTGTACGA	0.337
CACGAGAG	0.0678
ATCCACGA	0.199
AATGACAT	0.39
CATGATAG	0.0986
AACGACGA	0.346
CCCCATGA	-0.167
CCCGCTCG	-0.0943
GTTTTCTA	-0.0572
GGTTTTCA	0.167
AATTTCGA	0.00012
GCCGTAGC	0.0651
GCGTGCAA	0.0992
ACCCTACA	-0.153
CAACGACA	0.208
AACGTATA	0.1
GCCGTCAC	0.0578
GTGACGCA	0.103
CCCGGAAC	-0.125
ACCGCTCA	0.0985
ACAGCCGC	-0.223
ATCACGAA	0.256
GGATGATA	0.31
CTGATATA	0.107
AATTTATA	0.191

Sequence	PBM E-score
AACCGGTT	0.0655
AGTGACGA	0.422
AATCTCTC	0.0576
GATCGCTA	0.157
CATGATAA	0.356
AACGTTTA	-0.0328
GGTCATTA	0.134
CATAAGTC	-0.00466
TATCACGA	0.366
AATATCAT	0.391
AACGAACA	0.215
GCACACGC	-0.209
TCTCGTAA	0.306
ACTGGAGA	-0.174
ACGACGAG	0.156
CGTACGTC	0.359
CGATGACG	0.136
CATGATGG	-0.191
GACATTTA	0.0126
AACAAATT	0.201
GAATGAAA	-0.0868
AGGTTGAA	0.0563
AGTGATCA	0.416
ATGGTTTC	-0.0221
